For eight compounds, growth results are on record in PubChem BioAssay (NCI).

Holding throughout (assay): NCI-60 one-dose screen, 48 h (100 = growth as untreated, 0 = no growth, -100 = all killed)
Holding throughout (conditions): 10 µM

In assay [1] the test system is K-562 leukemia.
Assay [2] concerns MDA-MB-231 breast.
In assay [3] the test system is RXF 393 renal.
In assay [4] the test system is SF-268 CNS.
The subject of assay [5] is SF-295 CNS.
In assay [6] the test system is SF-539 CNS.
The subject of assay [7] is UACC-257 melanoma.
In assay [8] the test system is M14 melanoma.
The test system of assay [9] is HCT-15 colon.
Assay [10] concerns HT29 colon.
The test system of assay [11] is SNB-75 CNS.
Assay [12] deals with SNB-19 CNS.
Assay [13] deals with U251 CNS.
Assay [14] relates to PC-3 prostate.
The test system of assay [15] is SK-MEL-5 melanoma.
Assay [16] concerns UACC-62 melanoma.
For assay [17], the system named is LOX IMVI melanoma.
In assay [18] the test system is SK-MEL-28 melanoma.
Assay [19] deals with SK-MEL-2 melanoma.

SMILES strings stand for the structures. The panel holds about 83,000 compounds, 20% with a hit somewhere; the sample as a whole holds those more often.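 Assay: single dose, 48 h. Readout: percent growth (0 = no net growth; negative = cell death). Active: <10.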 Unmarked numbers belong to inactive results. The source made the active and inactive calls.

`Clc1ccccc1N=Cc1ccc2c(c1)OCO2`: the growth in assay [1] is 87.1%; in [2], 94.4%; in assay [3], 106%; in assay [4], 107%; in [5], 102%; in assay [6], 112%. In addition, the growth in assay [7] is 104%; in [8], 103%; in assay [9], 100%; in assay [10], 96.3%; in assay [11], 95%; in [12] it was 105%. The growth in assay [13] is 94.9%; in [14] it was 107%; in [15], 107%; in assay [16], 103%; in [17], 98.9%; in assay [18], 110%. Also, the growth in [19] was 108%.
In the case of `COc1ccc2c(c1)sc1nc(-c3ccccc3)c(-c3cccnc3)n12`, the growth in [1] is 82%; in assay [2] it was 107%; in [3], 103%; in [4], 111%; in [5] it was 97%; in [6], 102%. Also, the growth in [7] is 100%; in [8], 97.7%; in assay [9], 84.6%; in assay [10], 91.5%; in [11], 95.5%; in assay [12], 103%. The growth in assay [13] is 96.2%; in [14], 88.9%; in [15], 77.7%; in [16] it was 82.7%; in assay [17] it was 91.4%; in [18] it was 110%. In addition, the growth in [19] is 120%.
With `NC1=NC(=O)C(c2ccccc2)(c2ccccc2)S1`, the growth was 90.8% in assay [1]; 104% in assay [2]; 109% in assay [3]; 113% in [4]; 112% in assay [5]; 111% in [6]. Moreover, the growth in assay [7] is 110%; in assay [8] it was 107%; in [9], 101%; in assay [10], 106%; in assay [11] it was 107%; in assay [12], 105%. Also, the growth in assay [13] is 99.4%; in [14], 103%; in assay [15] it was 110%; in assay [16], 98.2%; in assay [17] it was 101%; in assay [18] it was 101%. For the same compound, in [19], the growth was 101%.
Regarding `O=C(O)C(SC(C(=O)O)c1ccccc1)c1ccccc1` (stereo not given), the growth in assay [1] was 98.6%; in assay [2], 115%; in [3], 106%; in assay [4], 106%; in assay [5], 115%; in assay [6] it was 115%. In addition, the growth was 104% in assay [7]; 109% in [8]; 99.8% in assay [9]; 103% in [10]; 85.6% in assay [11]; 104% in [12]. Besides, the growth in assay [13] was 98.8%; in assay [14], 105%; in assay [15], 111%; in assay [16], 95.5%; in [17], 99.4%; in assay [18], 102%. For the same compound, the growth in assay [19] is 103%.
For `O=C1OCC2=C1C(c1ccc(Cl)c(Cl)c1)c1cc3c(cc1N2CCO)OCCO3` (stereo not given), the growth is 17.8% in [1]; 26.6% in assay [2]; 8.18% (active) in [3]; 43.1% in assay [4]; -12.8% (active) in assay [5]; 2.76% (active) in [6]. In addition, the growth in assay [7] was 59.9%; in [8], 12.4%; in assay [9], 18.3%; in assay [10], 2.95% (active); in assay [11] it was 30.3%; in assay [12], 33.1%. In addition, the growth in assay [13] is 18.2%; in assay [14], 19.1%; in assay [15], 29.9%; in [16], 22.5%; in [17], 44.3%; in [18], 53%.
On to `O=C(Nc1ccc(Cl)c(Cl)c1)Nc1c(Oc2ccc(Cl)c(Cl)c2)ccc(Cl)c1S(=O)(=O)O`, for which the growth was 9.98% (active) in [1]; 39.5% in assay [2]; -14.3% (active) in [3]; 52.1% in assay [4]; -27.2% (active) in assay [5]; 4% (active) in assay [6]. In addition, the growth in [7] was 61.9%; in assay [8], 19.3%; in assay [9] it was 39.6%; in [10] it was 4.55% (active); in assay [11], -11.6% (active); in assay [12], 48.3%. Besides, the growth was 22.1% in assay [13]; 19.6% in [14]; 7.15% (active) in [15]; 31.6% in assay [16]; 33.8% in [17]; 54.8% in assay [18]. Moreover, the growth in [19] was -1.82% (active).
As for `O=C1OCC2=C1C(c1cccc(Cl)c1)c1cc3c(cc1N2CCO)OCO3` (stereo not given), the growth was 15.4% in assay [1]; 31.7% in [2]; 6.21% (active) in assay [3]; 46.5% in assay [4]; -4.59% (active) in [5]; -9.08% (active) in [6]. In addition, the growth in assay [7] is 61%; in assay [8], 11%; in [9], 18.5%; in assay [10], 4.61% (active); in assay [11], 11.7%; in [12], 37.8%. Besides, the growth in [13] is 17.1%; in assay [14], 25.2%; in assay [15] it was 19%; in assay [16], 22.2%; in assay [17] it was 42.8%; in assay [18] it was 51.3%.
In the case of `CCN1CCC2(CC1)OC(c1ccccc1)C(c1ccccc1)O2` (stereo not given), the growth in assay [1] is 88.2%; in assay [2], 122%; in assay [3], 109%; in assay [4] it was 108%; in assay [5], 111%; in assay [6], 116%. Further, the growth is 116% in [7]; 112% in assay [8]; 106% in [9]; 96% in [10]; 88.2% in assay [11]; 112% in [12]. Further, the growth in assay [13] is 109%; in [14], 89.1%; in [15], 105%; in [16], 115%; in [17] it was 90.8%; in [18], 107%. For the same compound, in [19], the growth is 105%.
